COUP-TFII inh: NR2F2 transcriptional activity inhibitors, primary screen, cell-based, luciferase reporter, HEK293T, luminescence. COUP transcription factor 2 (Homo sapiens), P24468. AID 686940, 2013. inhibition, % at 8.6 µM. 0.7% of 370,000 active. HEK293T NGFI-A luciferase reporter;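 active = inhibition above a per-plate cutoff, mean inhibition of test wells between control levels plus 3 SD, cut at about 38% in these data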;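 note: cells cotransfected with COUP-TFII expression vector driving the NGFI-A reporter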
Target sequence (P24468 whole entry, looked up): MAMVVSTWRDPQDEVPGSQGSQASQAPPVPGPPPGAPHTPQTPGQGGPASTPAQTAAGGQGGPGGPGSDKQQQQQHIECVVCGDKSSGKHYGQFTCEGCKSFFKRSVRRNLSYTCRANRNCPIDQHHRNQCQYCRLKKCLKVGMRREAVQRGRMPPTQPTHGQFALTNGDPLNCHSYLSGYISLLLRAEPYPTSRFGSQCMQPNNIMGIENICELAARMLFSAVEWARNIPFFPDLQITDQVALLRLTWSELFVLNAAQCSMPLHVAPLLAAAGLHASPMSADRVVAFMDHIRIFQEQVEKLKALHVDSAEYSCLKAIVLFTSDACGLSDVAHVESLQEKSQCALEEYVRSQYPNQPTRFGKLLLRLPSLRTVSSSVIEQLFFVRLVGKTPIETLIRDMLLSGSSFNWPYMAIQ
Gli-Sufu antag: Gli-Sufu pathway antagonists, primary screen, luciferase luminescence, Sufu-KO-LIGHT cells, uHTS | Sufu-KO-LIGHT fibroblasts, Gli luciferase reporter luminescence | inhibition, % at 5 µM | 0.74% of 340,000 active | AID 588413, 2011;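 active = inhibition above about 55%, limit read from the data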
NCOA1 inh: SRC1 coactivator transcriptional activity inhibitors, primary screen, cell-based, luminescence; HEK293 GAL4-SRC1 luciferase reporter; inhibition, % at 3.6 µM; 0.12% of 360,000 active;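 active = inhibition above the campaign mean plus 3 SD, with each screening campaign given its own cutoff, cut at about 60% in these data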
NR5A2 inv ag: LRH-1 (NR5A2) inverse agonists, primary screen, cell-based, luminescence, HEK293T, StAR-luciferase reporter | Nuclear receptor subfamily 5 group A member 2 (Homo sapiens), O00482 | LRH-1 transfected, 24 h | inhibition, % at 3.6 µM | 0.13% of 360,000 active;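 active = inhibition above the mean inhibition of all tested compounds plus 3 SD, cut at about 73% in these data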
SRC3 inh: SRC3 coactivator transcriptional activity inhibitors, primary screen, cell-based, luminescence. HEK293 GAL4-SRC3 luciferase reporter. inhibition, % at 3.6 µM. 0.17% of 360,000 active;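 active = inhibition above a per-campaign cutoff, the mean of all compounds plus 3 SD, cut at about 60% in these data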;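 note: higher means less SRC3-driven luciferase light from the GAL4 reporter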
NCOA2 inhibitor: inhibition of GAL4-SRC2 driven luciferase reporter, primary screen, SRC2 inhibitor project, cell-based, luminescence; 0.17% of 370,000 active; inhibition, % at 9 µM; HEK293 GAL4-SRC2 luciferase reporter;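 active = inhibition above the mean inhibition of all tested compounds plus 3 SD, set per campaign, cut at about 52% in these data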
Gli-Sufu confirm: Gli-SUFU pathway antagonists, confirmation, single concentration, luciferase luminescence, Sufu-KO-LIGHT cells | shares compounds with Gli-Sufu antag | Gli luciferase reporter | inhibition, % at 5 µM | 40% of 2,500 active;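 active = mean inhibition at 5 µM reaching about 45%, limit read from the data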
SufuKO cytotox: cytotoxicity in Sufu-KO-LIGHT cells, confirmation, cytotoxicity control for Gli-SUFU antagonist project, cell-based, ATP luminescence, single concentration; shares compounds with Gli-Sufu antag; cytotoxicity, % at 5 µM; 32% of 2,500 active; AID 651994, 2013;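 active = mean cytotoxicity at 5 µM above about 25%, limit read from the data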;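 note: cells exposed to compound overnight for roughly 16 to 18 hours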
Wnt3a cs: Wnt3a reporter signal inhibition, confirmation, counter-screen for Gli-SUFU antagonist project, Wnt-LIGHT cells, luminescence, single concentration | shares compounds with Gli-Sufu antag | 20% of 2,500 active | Wnt3a-driven luciferase reporter | inhibition, % at 6.25 µM;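 active = mean inhibition above about 25%, limit read from the data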
A number is an active result; i = inactive; nt = no result given. Compounds with a hit are over-represented: about 1.2% of the library has one in this group of screens.

SMILES	COUP-TFII inh	Gli-Sufu antag	NCOA1 inh	NR5A2 inv ag	SRC3 inh	NCOA2 inhibitor	Gli-Sufu confirm	SufuKO cytotox	Wnt3a cs
COc1ccc(-c2nc(CCl)cs2)cc1OC	i	60.3	i	i	i	i	i	i	i
COc1ccccc1N1CCN(S(=O)(=O)c2ccc3c(c2)n(C)c(=O)c(=O)n3C)CC1	i	nt	nt	nt	nt	i	nt	nt	nt
Cc1cc(=O)oc2cc(OCC3CC(c4ccc(N(C)C)cc4)=NO3)ccc12 (stereo not drawn)	i	99	i	i	i	i	i	i	i
CCOc1ccc(C(=O)CSc2nnc(SCc3ccc(Cl)cc3)s2)cc1	i	nt	nt	nt	nt	i	nt	nt	nt
COc1ccc(OC)c(C(=O)NC(CC(N)=O)c2ccc(NCCN3CCOCC3)c([N+](=O)[O-])c2)c1 (stereo not drawn)	i	94	i	i	i	i	i	i	i
COc1ccc(C2(c3ccc(OC(C)=O)cc3OC(C)=O)CC(c3ccccc3)NC(=S)N2)cc1 (stereo not drawn)	i	62.0	i	i	i	i	i	i	i
O=C(CSc1cccc[n+]1[O-])CSc1cccc[n+]1[O-]	i	56	i	i	i	i	i	i	i
CC(C)CCN(C)C1CCN(C(=O)NCc2ccccc2)CC1	i	nt	nt	nt	nt	i	nt	nt	nt
Cc1cc2c(nc1C)CCCN2S(=O)(=O)c1c(C)noc1C	i	nt	nt	nt	nt	i	nt	nt	nt
COC(=O)[C@]12C[C@H](CC(=O)NCc3ccccc3)C(=O)N(Cc3ccccc3)C1=C[C@H](C(C)C)O[C@@H]2C1CC1	i	nt	nt	nt	nt	i	nt	nt	nt
Cc1ccnc(NC(=O)c2cccc(NC(=O)Cc3ccccc3)c2)c1	i	95	i	i	i	i	i	25	i
COc1cccc(/C=N/Nc2ncnc(N)c2[N+](=O)[O-])c1OC	nt	i	i	i	i	nt	nt	nt	nt
CCOc1ccccc1N(C)S(=O)(=O)c1ccc2c(c1)CC(C)N2C(=O)C1CC1 (stereo not drawn)	i	60	i	i	i	i	i	i	i
CCCCc1ncc(CN2CCC(CC3CCCCO3)(C(=O)OCC)CC2)[nH]1 (stereo not drawn)	i	i	i	i	i	i	nt	nt	nt
O=C(C=P(c1ccccc1)(c1ccccc1)c1ccccc1)c1ccccc1-c1ccccc1C(=O)C=P(c1ccccc1)(c1ccccc1)c1ccccc1	80	86	i	94	62	i	nt	nt	nt
CN(CC(=O)O)S(=O)(=O)c1ccc2c(c1)n(C)c(=O)c(=O)n2C	i	63	i	i	i	i	i	i	i
CCCNC(=O)c1ccccc1NC(=O)c1ccc2c(=O)n3c(nc2c1)CCC3	i	96	i	i	i	i	i	i	i
C[N+]1=C(/C=C/Nc2ccccc2Cl)C(C)(C)c2ccccc21	i	56	i	i	i	i	52	39	i
O=C(CN1C(=O)c2cccc3cccc1c23)N1CCN(c2ccccc2)CC1	i	93	i	i	i	i	i	i	i
COC(=O)[C@]12C[C@H](CC(=O)NCc3ccc(C)o3)C(=O)N(Cc3ccco3)C1=C[C@H](C1CCCC1)O[C@@H]2C	i	nt	nt	nt	nt	i	nt	nt	nt
CC(=O)NC(c1ccc2ccccc2c1)c1ccc2cccnc2c1O (stereo not drawn)	i	92	i	90	i	i	83	40	78
CCOC(=O)[C@]12CCCC=C1N(CCCOC)C(=O)[C@@H]2CC(=O)NCc1ccccc1	i	nt	nt	nt	nt	i	nt	nt	nt
CCCNC(=O)c1ccc(N2CCC3(CC2)CC(c2ccccc2)=NO3)c(NC(=O)c2ccccc2)c1	i	i	i	i	i	i	nt	nt	nt
Cc1nc2ccc(NC(=O)c3c(Cl)cccc3Cl)cc2c(=O)[nH]1	i	nt	nt	nt	nt	i	nt	nt	nt
CC(C)n1c(CN(C)Cc2ccccc2)nc2c1c(=O)n(C)c(=O)n2C	i	70	nt	nt	nt	i	78	i	48
SMILES	COUP-TFII inh	Gli-Sufu antag	NCOA1 inh	NR5A2 inv ag	SRC3 inh	NCOA2 inhibitor	Gli-Sufu confirm	SufuKO cytotox	Wnt3a cs
CC1CC(C)CN(C(=O)c2nn(C)c3c2CS(=O)(=O)c2ccccc2-3)C1 (stereo not drawn)	i	i	i	i	i	i	i	i	i
CCOc1ncccc1C(=O)N1CCN(c2cc(Cl)ccc2C)CC1	i	i	i	i	i	i	i	54	i
COc1ccc(N=C2SCC(=O)N2CCc2ccc(OC)c(OC)c2)cc1	i	i	i	i	i	i	nt	nt	nt
Cc1cc(/C=N/n2cnnc2)c(C)n1-c1ccc(OCc2ccccc2F)cc1	i	60	i	i	i	i	68	27	27
CCOC(=O)[C@H]1[C@H]2COc3ccc(OC)cc3[C@@H]2N2C(=O)c3cc(OC)c(OC)cc3NC(=O)[C@@]12C	i	99	i	i	i	i	i	i	i
CC(=O)N1c2ccc(S(=O)(=O)N3CCC(C(=O)Nc4ccc(C)cn4)CC3)cc2CC1C (stereo not drawn)	i	i	i	i	i	i	nt	nt	nt
N#Cc1nc(N2CCCCC2)nc(N2CCOCC2)n1	i	i	i	i	i	i	nt	nt	nt
CCOC(=O)C1(CCOc2ccccc2)CCN(Cc2cccc(-n3cccn3)c2)CC1	i	i	i	i	i	i	i	i	i
CCOc1ccc(OCc2ccc(C(=O)N/N=C(\C)c3ccccn3)cc2)cc1	i	83	i	i	i	i	91	42	72
COc1ccc(/C=N/NC(=O)c2nc(-c3ccccc3)n(-c3ccccc3)n2)cc1	i	i	i	i	i	i	nt	nt	nt
CC[C@@]1(c2cccc(Cl)c2)C(=O)N(C(=O)OC(C)C)N1C(=O)OC(C)C	i	nt	nt	nt	nt	i	nt	nt	nt
COc1ccccc1NS(=O)(=O)c1cc(C(=O)N2CCCC2)ccc1C	i	i	i	i	i	i	nt	nt	nt
O=C(O)CCCC(=O)Nc1ccc(C(=O)NCc2cccnc2)cc1	i	i	i	i	i	i	nt	nt	nt
CC(=O)C(C)n1c(CN(C)Cc2ccccc2)nc2c1c(=O)n(C)c(=O)n2C (stereo not drawn)	i	i	i	i	i	i	nt	nt	nt
COC(=O)[C@H](C(C)C)N(CCCc1cn(Cc2ccc(C)cc2)nn1)S(=O)(=O)c1ccc(F)cc1Br	i	nt	nt	nt	nt	i	nt	nt	nt
C=C(C)CSc1nnc([C@@H](NC(=O)OC(C)(C)C)C(C)CC)o1 (stereo partly drawn)	i	94	i	i	i	i	i	i	i
COc1ccc(N(C(=O)c2snc(C(N)=O)c2N)C(C(=O)NC2CCCC2)c2cccs2)cc1OC (stereo not drawn)	i	i	i	i	i	i	nt	nt	nt

Screening data as filed in PubChem.
